Screening data from PubChem.
DT40 TDP1 CPT = growth inhibition of DT40 Tdp1-/-;hTDP1 cells with camptothecin (screen for TDP1 inhibitors) | chicken DT40 Tdp1-/-;hTDP1 cells + 20 nM CPT, ATP luminescence, 48 h | Potency, µM (titrated, usually from 46.2 µM), for the others: at the top dose activity change, negative = growth inhibition, most hits filed as inhibitors | hit rate 12% among 420,000 | AID 686979; further: potency means the concentration at half of the fitted maximal effect; nearly all actives have a fitted effect of over 55% in size
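Cell growth measured by CellTiter-Glo luminescence after a minimum 48 h, 37 C compound exposure with 20 nM CPT in Tdp1-knockout DT40 cells stably expressing hTDP1, seeded 400/well; qHTS titration format.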
IL-1B inflam inh = inflammasome signaling inhibition, IL-1 beta readout; activity change, % at 57.5 µM; AID 743279; hit rate 4.7% among 360,000; THP-1 LPS/ATP IL-1B secretion, AlphaLISA, 16 h; active compounds read low; in the data active means activity change below about -50%; inconclusive means mostly about -30% to -49%
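THP-1 cells pretreated 1 hr with compounds (up to 57.5 uM final), then stimulated with LPS (250 ng/mL final) plus ATP (1.25 mM final); secreted IL-1B measured by AlphaLISA after 16 hr, decreased signal indicating inhibition.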
HT1080-NT tox = kills 2HG-producing HT-1080-NT fibrosarcoma cells. HT-1080-NT fibrosarcoma viability, CellTiter-Glo ATP luminescence, 48 h. Potency, µM (titrated, usually from 46.1 µM), inactives show top-dose activity, negative = less viability, usual class: cytotoxic. hit rate 1.6% among 360,000;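 further: NT is the 2HG producing partner of a matched IDH1 knockdown line; potency means the concentration at half of the fitted maximal effect; 0% = DMSO-treated cells and -100% = media-only wells without cells; nearly all actives have a fitted effect of over 55% in size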
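Luminescent CellTiter-Glo readout after 48 hours of compound exposure at 37 degrees C defined viability of HT-1080-NT cells. Activity was normalized to DMSO wells and cell-free media wells; concentration-response curves were fitted and assigned curve classes.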
DT40 TDP1 no CPT = qHTS for Inhibitors of human tyrosyl-DNA phosphodiesterase 1 (TDP1): qHTS in cells in absence of CPT. DT40 Tdp1-/- hTDP1 cells, no CPT, ATP luminescence, 48 h. Potency, µM (series often up to 46.2 µM), without a hit: top-dose activity change, negative = growth inhibition, hits mostly inhibitors. hit rate 15% among 420,000. AID 686978, 2013; further: potency means the concentration at half of the fitted maximal effect; nearly all actives have a fitted effect of over 55% in size
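Compound effects on proliferation are scored in DT40 Tdp1-/-;hTDP1 cells in the absence of CPT. ATP levels (CellTiter-Glo luminescence) are recorded after a ≥48 hr, 37 °C incubation.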
HT1080 IDH1KD tx = kills HT-1080 cells with IDH1 knockdown | HT-1080 IDH1 knockdown viability, ATP luminescence, 48 h | Potency, µM (highest dose often 46.1 µM), for inactives: at the highest dose activity, negative = toxicity, usual class: cytotoxic | hit rate 2% among 360,000 | AID 686971;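 further: potency means the concentration at half of the fitted maximal effect; 0% = DMSO wells and -100% = cell-free medium wells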
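CellTiter-Glo luminescence after 48 h compound exposure at 37 degrees C of IDH1-knockdown HT-1080 cells in 5% FBS RPMI. %Activity scaled between DMSO wells and cell-free media wells, with curves fitted and assigned curve classes.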
* hit, by the source's call; ? = inconclusive; . = no result given; [ ] = dose if it differs, or a comment. An excerpt weighted towards active compounds, which were near 19% of everything screened. Unless noted, the call rests on the fitted dose curve; in most records, active means well fitted curve in the direction sought with a large enough effect; inconclusive means small, poorly fitted or top-dose-only effect, or another doubt; inactive means no such curve, though single readings can be large; an effect the other way counts as inactive or inconclusive. Unless noted, on the % scale 0 is the no-effect control and ±100 the full control effect.

SMILES	DT40 TDP1 CPT	IL-1B inflam inh	HT1080-NT tox	DT40 TDP1 no CPT	HT1080 IDH1KD tx
Cc1cc(C)n(-c2nc(NC(C)C)nc(NC(C)C)n2)n1	1µM*	-5	-1%	1.5µM*	0%
CC(=O)N1CCc2c(sc3c2c(=O)n(CCc2ccccc2)c(=O)n3CC(=O)Nc2ccc(C)c(F)c2)C1	23µM*	.	.	?	.
CC(C)C(OC(=O)c1nsc(Cl)c1Cl)C(=O)NC1CCCCC1 (configuration not stated)	-2%	3	3%	9%	1%
COc1cc2c(cc1OC)CN(C(=O)CCCOc1ccc(Cl)cc1Cl)CC2	16µM*	?	?	18µM*	?
COc1ccccc1-c1nn(CCC(=O)Nc2cccc(C(C)=O)c2)c2nc(C)cc(C)c12	?	.	.	16µM*	.
COc1ccc(NC(=S)N(CCCN2CCN(C)CC2)Cc2cccs2)cc1	6%	-2	-3%	-5%	-2%
COC(=O)[C@@H]1CCCN1Cc1ccc2c(c1)CN(Cc1ccccc1C)CCO2	9%[9.04 µM]	.	.	-2%	.
Cc1ccc(CN2CCSc3ccc(C(=O)N4CCN(c5ncccn5)CC4)cc32)cc1	21µM*	-62*	4%[9.24 µM]	16µM*	9%
CCn1c(SCC(=O)N2CCC(C)CC2)nnc1-c1ccccc1O	-17%	.	.	-28%	.
CCCN1CCC(=O)N([C@H](CSc2ccc(C)cc2)CC(C)C)CC1	21µM*	-19	10%	16µM*	-2%
COCCNCCOCCOc1ccc(Cl)c(C)c1	?	-21	-11%	?	-8%
COc1ccc(-c2nnc(SC)nc2-c2ccc(OC)c([N+](=O)[O-])c2)cc1[N+](=O)[O-]	-7%	.	-9%	?	-7%
CCNC(=O)C1(C)CCCN(Cc2ccc(Oc3ccccc3)cc2)C1 (configuration not stated)	13µM*	-2	18%	18µM*	13%
CCc1ccc(Oc2c(C(F)(F)F)oc3c(CN4CCN(C)CC4)c(O)ccc3c2=O)cc1	?	.	.	26µM*	.
O=C(CSCc1cnn(-c2ccccc2)c1-n1cccc1)Nc1ccc(F)cc1F	?	.	.	18µM*	.
O=c1[nH]c2cc3c(cc2cc1CN(Cc1nnnn1CC1CCCO1)C1CCCCC1)OCO3 (configuration not stated)	?	-4	3%	?	0%
C[C@@H]1CN(Cc2ccc3c(c2)CN(C(=O)CN2CCOc4ccccc4C2)CCO3)C[C@H](C)O1	-4%[9.04 µM]	.	.	-23%	.
CCOC(=O)C1CCCCN1Cc1cn[nH]c1-c1ccc(F)cc1F (configuration not stated)	?	6	-4%	-12%	9%
O=C(c1ccco1)N1CCCC(c2nc(-c3ccc(S(=O)(=O)NCc4ccccc4)cc3)no2)C1 (configuration not stated)	13µM*	?	?	18µM*	?
CN1C(=O)[C@@H]2[C@@H]3C[C@@H]([C@H]4ON=C(c5ccccc5OCC#N)[C@@H]34)[C@@H]2C1=O	-3%	35	0%	5%	11%
C[C@@H](NC(=O)c1nc[nH]c1C(=O)N[C@@H](CCCCNC(=O)OC(C)(C)C)C(=O)OC(C)(C)C)c1ccccc1	?	-25	6%	-94%	?
Cc1ccc(NC(=O)Cn2c(=O)n(Cc3ccc4c(c3)OCO4)c(=O)c3oc4ccccc4c32)cc1C	-25%	.	.	-23%	.
CN(C)S(=O)(=O)c1ccc(C(=O)NCc2nnc(SCC(=O)c3ccccc3)o2)cc1	-21%	4	-1%	?	0%
Oc1cccc(NC(=S)Nc2ccc(SC(F)F)cc2)c1	4%	-58*	-21%	?	-29%
CCc1cccc(NC(=O)CSC2=NS(=O)(=O)c3ccccc32)c1	2.6µM*	?	-9%	4.1µM*	1%
N#Cc1c(NCCN)nc(-c2ccco2)c2c1CCCC2	?	-105*	?	?	?
O=C(COC(=O)c1cc(S(=O)(=O)N2CCOCC2)ccc1O)NCCc1ccccc1	-7%	-4	1%	-9%	-4%
O=C(c1ccc2c(c1)CCN2S(=O)(=O)c1ccc(Cl)cc1)N1CCN(c2ccccc2F)CC1	21µM*	.	.	16µM*	.
